From ChEMBL document CHEMBL3988442, “University of Dundee, Small-Polar-MMV Screening Library” (2021)
Values joined by “and” are separate entries in the source; they are usually repeats but may differ in a detail not shown here. Identical values can stand only once. For some assays here: Entries with a potency or affinity are not part of this list.

Key:
Parameters in all cases: scale not given: direction of the effect not stated beside the values
[1] = molecular target: Protein translocase subunit SecA (Escherichia coli (strain K12)) (UniProt P10408); experiment: Assay to Identify E. coli SecA ATPase Inhibitors; format: functional; settings: 30 µM
[2] = molecular target: T1, Ubiquitin-activating enzyme e1, putative (Leishmania donovani (strain BPK282A1)) (UniProt E9BSI1); experiment: Leishmania donovani Ubiquitin Activating Enzyme (LdE1); format: functional; settings: 30 µM
T1 sequence (whole entry): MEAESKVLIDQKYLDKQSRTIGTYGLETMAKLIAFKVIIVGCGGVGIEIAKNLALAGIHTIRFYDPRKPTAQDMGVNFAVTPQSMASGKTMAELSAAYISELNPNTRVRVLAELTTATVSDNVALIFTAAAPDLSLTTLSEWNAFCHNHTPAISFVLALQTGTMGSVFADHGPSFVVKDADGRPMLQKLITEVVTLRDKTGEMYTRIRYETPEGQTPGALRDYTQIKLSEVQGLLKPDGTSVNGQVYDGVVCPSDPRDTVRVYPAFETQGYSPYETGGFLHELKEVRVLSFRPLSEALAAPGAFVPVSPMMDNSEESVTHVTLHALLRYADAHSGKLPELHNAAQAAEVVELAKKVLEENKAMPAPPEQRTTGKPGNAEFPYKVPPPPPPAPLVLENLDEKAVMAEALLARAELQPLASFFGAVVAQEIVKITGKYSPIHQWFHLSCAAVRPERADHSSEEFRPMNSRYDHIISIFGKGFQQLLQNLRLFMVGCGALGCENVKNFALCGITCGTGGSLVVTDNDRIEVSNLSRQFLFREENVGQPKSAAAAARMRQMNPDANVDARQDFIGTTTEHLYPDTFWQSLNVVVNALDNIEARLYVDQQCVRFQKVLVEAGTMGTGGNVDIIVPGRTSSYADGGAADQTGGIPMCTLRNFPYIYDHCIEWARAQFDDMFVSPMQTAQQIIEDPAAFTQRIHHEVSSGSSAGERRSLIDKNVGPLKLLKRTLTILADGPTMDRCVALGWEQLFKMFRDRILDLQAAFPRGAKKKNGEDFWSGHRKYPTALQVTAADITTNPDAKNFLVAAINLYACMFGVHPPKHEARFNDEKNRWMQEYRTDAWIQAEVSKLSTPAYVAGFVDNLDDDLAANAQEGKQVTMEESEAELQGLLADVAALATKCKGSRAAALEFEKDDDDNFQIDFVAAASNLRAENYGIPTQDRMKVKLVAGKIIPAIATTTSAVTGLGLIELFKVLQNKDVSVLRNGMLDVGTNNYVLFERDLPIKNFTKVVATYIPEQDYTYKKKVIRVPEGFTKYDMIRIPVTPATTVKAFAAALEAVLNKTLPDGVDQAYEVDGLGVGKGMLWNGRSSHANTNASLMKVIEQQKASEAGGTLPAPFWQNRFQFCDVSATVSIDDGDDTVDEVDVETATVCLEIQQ

[3] = molecular target: Sialic acid-binding Ig-like lectin 9 (Homo sapiens) (UniProt Q9Y336); experiment: Hs-Siglec9 ALPHAscreen SOP 20170721; settings: 10 µM
[4] = test system: Trypanosoma cruzi; experiment: Trypanosoma cruzi phosphomannomutase and mannose-1-phosphate guanylyltransferase assay; format: functional; settings: 10 µM
[5] = molecular target: T2, Arginase-2, mitochondrial (Homo sapiens) (UniProt P78540); experiment: in vitro enzyme assay to detect the production of urea directly proportional to the activity of Arginase II; format: functional; also: in the data most compounds retested in dose-response had high values
T2 sequence (whole entry): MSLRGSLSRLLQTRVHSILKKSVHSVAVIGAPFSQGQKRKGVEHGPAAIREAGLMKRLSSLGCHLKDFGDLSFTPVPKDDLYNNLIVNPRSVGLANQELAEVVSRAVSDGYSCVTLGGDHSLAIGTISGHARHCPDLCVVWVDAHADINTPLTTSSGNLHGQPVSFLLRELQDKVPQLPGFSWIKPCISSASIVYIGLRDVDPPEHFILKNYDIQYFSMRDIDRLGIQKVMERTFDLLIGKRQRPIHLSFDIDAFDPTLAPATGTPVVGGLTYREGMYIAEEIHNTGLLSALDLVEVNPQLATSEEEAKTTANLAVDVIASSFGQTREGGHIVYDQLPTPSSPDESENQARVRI

[6] = molecular target: T3, Proteasome subunit beta (Trypanosoma cruzi) (UniProt O96673); experiment: Trypanosoma cruzi proteasome chymotrypsin-like activity (TcProtChymo) assay.; also: in the data most compounds retested in dose-response had high values; format: functional; settings: 9.37 µM
T3 sequence (whole entry): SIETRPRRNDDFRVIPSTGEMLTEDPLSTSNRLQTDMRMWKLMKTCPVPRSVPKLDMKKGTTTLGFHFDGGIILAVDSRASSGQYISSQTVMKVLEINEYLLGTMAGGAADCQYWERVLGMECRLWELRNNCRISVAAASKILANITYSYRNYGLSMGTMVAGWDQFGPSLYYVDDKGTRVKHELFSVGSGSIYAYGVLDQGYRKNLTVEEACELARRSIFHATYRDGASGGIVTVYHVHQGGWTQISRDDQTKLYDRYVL

[7] = test system: N/A; experiment: Trypanosoma cruzi proteasome luciferase counter-screen; format: functional; settings: 9.37 µM
[8] = species on record: Homo sapiens; experiment: To identify inhibition of the IFN signalling (Jak-Stat) pathway via expression of an eGFP reporter gene under the control of an IFN-stimulated response element (ISRE) containing MxA promoter.; format: functional; settings: 30 µM
[9] = molecular target: T4, Tyrosyl-tRNA synthetase, putative (Trypanosoma cruzi (strain CL Brener)) (UniProt Q4DSP6); experiment: Trypanosoma cruzi tyrosyl tRNA synthetase (TcYRS) _High Tyrosine SOP; format: functional; settings: 30 µM; also: in the data most compounds retested in dose-response had high values
T4 sequence (whole entry): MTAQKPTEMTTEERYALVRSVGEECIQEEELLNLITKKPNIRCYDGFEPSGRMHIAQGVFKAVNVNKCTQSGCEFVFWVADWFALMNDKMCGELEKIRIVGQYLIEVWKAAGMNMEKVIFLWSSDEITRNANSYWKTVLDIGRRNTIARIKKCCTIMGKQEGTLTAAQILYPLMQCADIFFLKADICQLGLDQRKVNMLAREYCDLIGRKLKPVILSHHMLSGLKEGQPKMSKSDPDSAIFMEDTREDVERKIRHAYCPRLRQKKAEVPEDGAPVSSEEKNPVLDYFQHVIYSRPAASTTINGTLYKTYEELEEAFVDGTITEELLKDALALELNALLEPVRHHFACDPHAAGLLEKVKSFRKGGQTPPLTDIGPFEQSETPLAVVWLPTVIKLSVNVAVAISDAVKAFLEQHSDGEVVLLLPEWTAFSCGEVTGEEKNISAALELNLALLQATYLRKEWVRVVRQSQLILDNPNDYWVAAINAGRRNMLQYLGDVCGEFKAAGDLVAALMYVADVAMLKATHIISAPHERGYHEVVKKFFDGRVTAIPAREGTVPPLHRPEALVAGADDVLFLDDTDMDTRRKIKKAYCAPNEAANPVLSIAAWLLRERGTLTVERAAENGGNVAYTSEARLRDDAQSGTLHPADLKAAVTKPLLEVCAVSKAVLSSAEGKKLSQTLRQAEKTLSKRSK

[10] = molecular target: T4, Tyrosyl-tRNA synthetase, putative (Trypanosoma cruzi (strain CL Brener)); experiment: Trypanosoma cruzi tyrosyl tRNA synthetase (TcYRS) SOP; format: functional; settings: 30 µM
[11] = molecular target: Chromo domain-containing protein 1 (Saccharomyces cerevisiae (strain ATCC 204508 / S288c) (Baker's yeast)) (UniProt P32657); experiment: ScCHD-1 Enzyme Inhibition Assay; format: functional; settings: 30 µM; also: in the data most compounds retested in dose-response had high values
[12] = molecular target: AMP-activated protein kinase, AMPK (Homo sapiens) (UniProt P54646+O43741+P54619+Q9UGJ0+Q9Y478+Q13131+Q9UGI9); experiment: AMP-dependent Kinase enzyme assay. An in vitro enzyme assay that detects ADP turnover that is directly proportional to AMPK activity. This uses naive AMPK that is activated during the assay with MK-8722; format: functional; settings: 30 µM

Sequence of Protein translocase subunit SecA (Escherichia coli (strain K12)) (P10408 whole entry): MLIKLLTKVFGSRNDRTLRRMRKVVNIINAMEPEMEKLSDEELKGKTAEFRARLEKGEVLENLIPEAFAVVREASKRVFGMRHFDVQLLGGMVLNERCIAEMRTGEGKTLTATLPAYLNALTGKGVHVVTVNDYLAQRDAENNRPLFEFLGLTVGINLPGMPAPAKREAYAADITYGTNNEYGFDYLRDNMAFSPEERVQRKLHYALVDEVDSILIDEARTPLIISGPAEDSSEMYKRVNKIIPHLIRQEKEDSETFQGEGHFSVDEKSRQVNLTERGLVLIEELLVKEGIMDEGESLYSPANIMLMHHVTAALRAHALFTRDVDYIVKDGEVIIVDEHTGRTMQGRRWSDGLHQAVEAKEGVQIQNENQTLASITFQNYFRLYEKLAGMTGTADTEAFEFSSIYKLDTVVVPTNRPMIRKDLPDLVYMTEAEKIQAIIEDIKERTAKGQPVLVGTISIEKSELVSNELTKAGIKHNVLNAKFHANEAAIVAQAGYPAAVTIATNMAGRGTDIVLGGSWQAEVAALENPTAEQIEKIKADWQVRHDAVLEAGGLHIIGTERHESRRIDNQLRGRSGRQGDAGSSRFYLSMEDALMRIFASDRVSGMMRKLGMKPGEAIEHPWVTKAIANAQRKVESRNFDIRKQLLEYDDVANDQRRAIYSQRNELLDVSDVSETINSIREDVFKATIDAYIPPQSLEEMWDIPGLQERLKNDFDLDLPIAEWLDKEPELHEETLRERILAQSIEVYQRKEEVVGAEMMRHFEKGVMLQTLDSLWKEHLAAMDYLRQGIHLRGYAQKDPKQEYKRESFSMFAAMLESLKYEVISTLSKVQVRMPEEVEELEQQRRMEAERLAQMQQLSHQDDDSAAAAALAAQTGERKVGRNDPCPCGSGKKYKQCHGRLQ
Sequence of Chromo domain-containing protein 1 (Saccharomyces cerevisiae (strain ATCC 204508 / S288c) (Baker's yeast)) (P32657 whole entry, the tested form may be a part): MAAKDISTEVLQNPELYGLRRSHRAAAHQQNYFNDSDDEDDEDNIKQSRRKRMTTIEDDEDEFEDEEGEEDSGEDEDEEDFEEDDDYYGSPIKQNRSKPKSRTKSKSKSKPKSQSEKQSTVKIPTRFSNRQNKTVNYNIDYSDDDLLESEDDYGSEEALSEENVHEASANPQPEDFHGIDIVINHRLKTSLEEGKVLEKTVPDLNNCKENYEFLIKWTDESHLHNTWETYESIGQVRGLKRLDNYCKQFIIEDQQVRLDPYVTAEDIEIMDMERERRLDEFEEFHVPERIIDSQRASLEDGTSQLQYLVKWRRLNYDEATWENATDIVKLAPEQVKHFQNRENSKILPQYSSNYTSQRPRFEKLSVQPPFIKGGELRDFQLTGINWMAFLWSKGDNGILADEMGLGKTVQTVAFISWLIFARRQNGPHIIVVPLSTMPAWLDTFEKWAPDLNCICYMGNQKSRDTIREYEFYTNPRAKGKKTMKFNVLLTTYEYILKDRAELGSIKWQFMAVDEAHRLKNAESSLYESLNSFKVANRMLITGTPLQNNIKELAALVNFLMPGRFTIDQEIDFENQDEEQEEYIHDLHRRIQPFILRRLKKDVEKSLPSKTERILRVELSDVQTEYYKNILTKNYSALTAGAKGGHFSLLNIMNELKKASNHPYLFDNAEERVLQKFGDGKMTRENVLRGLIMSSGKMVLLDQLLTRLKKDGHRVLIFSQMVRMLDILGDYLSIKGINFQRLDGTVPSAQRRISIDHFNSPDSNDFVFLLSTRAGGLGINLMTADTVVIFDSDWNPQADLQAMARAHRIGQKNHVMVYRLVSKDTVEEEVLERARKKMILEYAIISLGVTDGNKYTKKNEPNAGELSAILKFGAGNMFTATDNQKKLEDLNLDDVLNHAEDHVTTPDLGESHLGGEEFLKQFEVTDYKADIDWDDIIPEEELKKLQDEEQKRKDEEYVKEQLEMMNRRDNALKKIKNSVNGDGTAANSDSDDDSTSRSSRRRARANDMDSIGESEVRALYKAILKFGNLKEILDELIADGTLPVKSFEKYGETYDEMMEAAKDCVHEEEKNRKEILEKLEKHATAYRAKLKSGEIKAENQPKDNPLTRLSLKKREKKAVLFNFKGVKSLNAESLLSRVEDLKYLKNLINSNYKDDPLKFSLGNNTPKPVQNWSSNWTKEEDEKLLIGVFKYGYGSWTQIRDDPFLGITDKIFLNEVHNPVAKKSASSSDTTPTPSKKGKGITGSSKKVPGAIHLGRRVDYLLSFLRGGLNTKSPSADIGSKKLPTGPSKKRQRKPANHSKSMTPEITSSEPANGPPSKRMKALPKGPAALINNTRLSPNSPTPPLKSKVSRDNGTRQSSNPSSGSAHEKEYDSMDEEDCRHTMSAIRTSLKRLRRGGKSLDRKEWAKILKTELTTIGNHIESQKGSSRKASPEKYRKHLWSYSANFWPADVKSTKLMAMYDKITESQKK
Sequence of Sialic acid-binding Ig-like lectin 9 (Homo sapiens) (Q9Y336 whole entry): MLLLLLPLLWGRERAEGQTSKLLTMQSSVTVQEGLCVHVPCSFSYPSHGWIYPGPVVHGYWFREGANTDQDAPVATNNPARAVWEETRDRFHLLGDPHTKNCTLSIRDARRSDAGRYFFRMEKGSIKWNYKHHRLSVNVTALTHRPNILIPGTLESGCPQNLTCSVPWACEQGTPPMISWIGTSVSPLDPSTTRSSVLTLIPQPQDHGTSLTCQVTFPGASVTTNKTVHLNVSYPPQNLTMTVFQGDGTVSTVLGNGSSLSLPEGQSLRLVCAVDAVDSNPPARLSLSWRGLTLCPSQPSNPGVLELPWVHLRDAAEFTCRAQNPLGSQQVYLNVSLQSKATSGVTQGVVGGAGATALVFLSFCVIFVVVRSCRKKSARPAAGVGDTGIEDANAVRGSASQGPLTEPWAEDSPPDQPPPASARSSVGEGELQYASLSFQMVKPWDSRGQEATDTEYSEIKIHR

Compound	Percent Effect [1] [%]	Percent Effect [2] [%]	Percent Effect [3] [%]	Percent Effect [4] [%]	Percent Effect ([5]; 33.3 µM) [%]	Percent Effect [6]	Percent Effect [7]	Percent Effect [8] [%]	Percent Effect [9] [%]	Percent Effect [10] [%]	Percent Effect [11] [%]	Percent Effect [12] [%]	Percent Effect ([5]; 30 µM) [%]
COc1cccc(-c2nc(CNCCn3cccn3)cs2)c1	-0.562	-2.56	-1.83	-5.54	2.46	59.5% and 60.9% and 43.9%	31.8% and 30.9%	37.8	4.31	6.02	1.48	–	–
Cn1ccc(CN2CCCC2c2ccc3c(c2)OCCCO3)cc1=O (stereo unspecified)	-1.37	7.69	-4.76	1.78	6.56	18.2%	–	22	9.09	20.5	-1.67	–	–
CCc1nnc2n1CCN(Cc1csc(-c3ccc(C)o3)n1)C2	-2.83	10.3	-4.26	7.42	1.23	36.4% and 37.5% and 36.1%	6.53% and 0.633%	4.79	8.13	22.9	-6.08	–	–
Cc1ccc(NC(=O)C2=CN=S=N2)cc1	1.26	17.3	-13.9	3.94	0	84.2% and 80.5% and 69%	45.6% and 45.1%	21.4	4.23	10	-20.4	–	–
Cn1ccc(C(=O)NCc2cccc(CN3CCCC3)c2)cc1=O	-1.76	20.8	0.574	2.05	-6.35	19.2% and 18.4% and 34%	12% and 8.64%	-14.3	11.8	30.6	-13	–	–
O=S(=O)(NCC1(O)CCOc2ccccc21)c1ccc(Br)s1 (stereo unspecified)	-7.03	2.74	-1.37	-3.72	-1.82	4.97%	–	21.1	–	–	-2.54	6.4	–
COc1cccc(-c2noc(C3CCN(Cc4cccs4)C3)n2)c1 (stereo unspecified)	4.18	4	-7.16	-5.33	1.77	57.3% and 54.2% and 60.1%	26.2% and 26.8%	16	-3.17	7.5	-23.7	–	–
CN(C)[C@H]1CCCCN(C(=O)CCc2csc(N)n2)C1	-6.59	2.7	-1.59	1.46	-0.35	9.76%	–	-5.61	3.72	7.32	0.286	–	2.7
CS(=O)(=O)NCc1cc2n(n1)CCCN(Cc1nc3ccccc3[nH]1)C2	-9.74	2.7	1.38	-1.46	3.85	6.16%	–	-1.07	6.92	9.76	3.52	–	–
CCn1cc(C(=O)N2CCCC(c3[nH]ncc3S(C)(=O)=O)C2)cn1 (stereo unspecified)	-2.25	12	-0.292	0.395	-0.443	13.1%	–	-2.06	4.23	20	-20.4	–	–
Cn1ccc2ccc(C(=O)N3CCN(C(=O)N4CCOCC4)CC3)cc21	-5.67	24.3	12.2	9.6	3.85	13.2%	–	14.4	9.04	17.1	-1.13	–	–
CS(=O)(=O)N1CCN(C(=O)Cn2ccc3c(Cl)cccc32)CC1	-4.17	-2.7	-2.63	-7.08	-3.15	18.1%	–	4.83	2.66	2.44	-0.985	–	5.95
O=C(CSC1CCc2ccccc2NC1=O)NCCO (stereo unspecified)	-0.348	13.5	0.884	1.84	-3.15	15.6%	–	25.1	5.85	14.6	-1.22	–	–
O=C(c1ccc(OCC2CC2)nc1)N1CCCC(n2ccnc2)C1 (stereo unspecified)	-2.4	12.8	-6.85	2.72	6.97	9.64%	–	5.6	8.13	22.9	-4.73	–	–
O=C(CCC1CCN(Cc2ncc[nH]2)CC1)Nc1ccccc1Cl	-2.38	-5.41	-2.45	-0.291	-2.45	8.56%	–	0.831	-0.532	0	4.74	–	–
O=C(Cc1cn2ccsc2n1)N1CCCC(n2cncn2)C1 (stereo unspecified)	-3.72	12.8	-3.95	-4.22	-5.74	13.9%	–	31.1	4.31	13.2	-5.26	–	–
Cc1cnn(CC2CCN(CC(O)COc3ccc(F)cc3)CC2)c1 (stereo unspecified)	-5.77	2.6	-3.53	-1.87	-5.94	4.21%	–	9.11	0.98	0	-2.59	–	–
CS(=O)(=O)Cc1cccc(C(=O)N2CCCC(n3cccn3)C2)c1 (stereo unspecified)	-3.02	2.56	-5.84	-5.92	-1.23	4.69%	–	24.6	2.39	1.21	-5.08	–	–
CC(C)NC(=O)C1CN(C(=O)Nc2ccccc2)CC12CCOCC2 (stereo unspecified)	-8.24	3.9	-2.62	-3.02	1.22	22.9%	–	14.5	6.84	2.56	-3.13	–	–
CS(=O)(=O)NCC1CCCN(C(=O)COc2ccc(F)cc2)C1 (stereo unspecified)	-1.75	10.3	-7.96	9.86	1.23	3.5%	–	12.5	4.31	-146	-6.15	–	–
COc1ccc(C(C)NC(=O)Cn2ccc(=O)n(C)c2=O)cc1OC (stereo unspecified)	-2.49	7.79	11	-2.8	3.48	9.65%	–	17.1	8.82	18.8	-4.91	–	–
CCOCC1CN(S(C)(=O)=O)Cc2cnn(CC3CCOCC3)c21 (stereo unspecified)	-3.9	1.3	-0.726	-5.94	-5.26	10.5%	–	0.606	3.68	12.8	-2.94	–	–
CC(C)c1nnc2n1CCN(C(=O)c1cccc(C(F)(F)F)c1)C2	-5.89	18.7	10	2.81	1.33	6.19%	–	7.24	6.84	15.4	-7.15	–	–
